Data on 8 molecules can be found in PubChem BioAssay AID1345085 (National Center for Advancing Translational Sciences (NCATS), 2018).

Results filed as inconclusive are left out. Activity calls are given as the source filed them. Calls follow the shape of the dose curve; as a rule, active = well fitted cell-killing curve with a large enough effect; inconclusive = small, poorly fitted or top-dose-only effect, or effect the other way; inactive = no such curve, though single readings can be large or run the other way.
% is scaled to controls: 0 for no effect and ±100 for the full control effect; potency is read from the fitted curve at half-maximal effect.

The assay has as its system HeLa. The experiment in a line: Confirmatory qHTS for gynecologic anti-cancer compounds from libraries of approved drugs and bioactive compounds. Also: nearly all actives have a fitted effect of over 55% in size. Conditions: gynecologic cancer cell panel viability, ATPlite luminescence, 48 h; series mostly up to 57.6 µM; activity change, negative = viability loss: at the top concentration. The gist of the method: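 1,000 cells/well; 16 h pre-incubation 37 C, 5% CO2; pin-transferred cpd in DMSO, 11 conc (1:3), 57.5 uM–0.977 nM; 48 h; ATPlite, 15 min RT; luminescence → IC50.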
A general note: qHTS replaces the single test concentration by a dilution series.
As for `CCNC(=O)C[C@@H]1N=C(c2ccc(Cl)cc2)c2cc(OC)ccc2-n2c(C)nnc21`, the Potency was 1530 nM (active). Still for that read-out and setting: with `C=C(C)[C@H]1Cc2c(ccc3c2O[C@@H]2COc4cc(OC)c(OC)cc4[C@@H]2C3=O)O1` the figure was 243 nM (active); with `Cc1sc2c(c1C)C(c1ccc(Cl)cc1)=NC(CC(=O)OC(C)(C)C)c1nnc(C)n1-2` (stereo not drawn), 769 nM (active). Regarding `O=C(O)Cc1ccccc1`, the “activity change, negative = viability loss” value was 19.4% (inactive). Regarding `C/C=C(/C)C(=O)O[C@H]1C(C)=C2[C@H]([C@@H]1OC(=O)CCCCCCC)[C@@](C)(OC(C)=O)C[C@H](OC(=O)CCC)[C@@]1(O)[C@H]2OC(=O)[C@@]1(C)O`, the Potency is 61.1 nM (active).

With `CCC(=O)O[C@H]1CC[C@H]2[C@@H]3CCC4=CC(=O)CC[C@]4(C)[C@H]3CC[C@]12C`, the Potency was 4320 nM (active). For the molecule `C[C@H]1CCC/C=C/C2C[C@H](O)C[C@H]2[C@H](O)/C=C/C(=O)O1` (stereo partly drawn), the Potency is 172 nM (active). Same read-out and setting: to `C[C@]12CC[C@H]3[C@@H](CCC4=CC(=O)CC[C@@H]43)[C@@H]1CC[C@@H]2OC(=O)CCc1ccccc1` belongs 2730 nM (active).
